From PubChem
aSyn UTR act: Activators working through SNCA 5'UTR binding (MLPCN); activity score, % (tested at 7.5 µM), hits read low; 300,000 compounds, 7.1% hits; alpha-synuclein 5'UTR reporter, activators screen; in the data active = activity score below about -60%
Active calls of the source: *. Not all results are given here.

O=c1c2cc(-c3ccccc3)sc2ncn1-n1cccc1 was read as aSyn UTR act -254.8*.
CCCCOc1ccc(N(CC(=O)NCc2ccccc2)C(=O)c2csnn2)cc1 was read as aSyn UTR act -69.3*.
For COCCNC(=O)c1ccc2c3n(nc2c1)-c1ccc(Cl)cc1CO3 the results were aSyn UTR act -164.0*.
Screening Cc1ccc(NC(=O)C2C3/C=C\CCCCC32)cc1 (stereo not drawn) returned aSyn UTR act -82.6*.
For O=C(/C=C/Nc1cccc([N+](=O)[O-])c1)c1ccco1 the results were aSyn UTR act -282.7*.
`Fc1ccccc1C1CCN(Cc2nc(CC3CC3)no2)C1` (stereo not drawn) gave aSyn UTR act -81.5*.
`CCc1nn2cc(-c3ccccc3)nc2s1` gave aSyn UTR act 80.2.
For COc1ccc(N=Nc2n(C)c3ccccc3[n+]2C)cc1 the results were aSyn UTR act 103.3.
Cc1cs/c(=N\N=C\c2cccc([N+](=O)[O-])c2)n1Cc1ccco1 was read as aSyn UTR act -97.3*.
Screening COc1cccc(/C=N/Nc2ccc([N+](=O)[O-])cn2)c1O returned aSyn UTR act 102.1.
For Cn1cc(CCNC(=O)c2ccc3nc(Cc4ccccc4F)oc3c2)cn1 the results were aSyn UTR act -116.3*.
`CCCCN1CCc2c([nH]c3ccc(C)cc23)C1=O` gave aSyn UTR act -170.6*.
For COc1ccc(NC(=O)c2csc3c2CCCC3)cc1 the results were aSyn UTR act -193.4*.
For C/C(=N\Nc1ccc(C(=O)O)cc1)c1nc2ccccc2n1C the results were aSyn UTR act -148.1*.
Screening CC(=O)O[C@]1(C(C)=O)CC[C@H]2[C@@H]3C=CC4=CC(=O)C=C[C@]4(C)[C@H]3CC[C@@]21C returned aSyn UTR act -83.0*.
Screening CCOC(=O)c1ccc(-c2ccc(/C=N/NC(=O)Cc3nnc(N)s3)o2)cc1 returned aSyn UTR act -82.9*.
Screening O=C(O)C(C(=O)/C=C/c1ccco1)=C1SCCS1 returned aSyn UTR act -69.2*.
CCOc1ccc(NS(=O)(=O)c2cc(OC)ccc2OC)cc1 was read as aSyn UTR act -90.8*.
For COc1ccc(NC(=S)Nc2cc(C)[nH]n2)cc1Cl the results were aSyn UTR act -124.6*.
O=C1NC(c2ccc(Cl)cc2)Nc2ccccc21 (stereo not drawn) was read as aSyn UTR act -62.0*.
Cc1ccc(-c2csc3nc4c5ccccc5c(NCCCN(C)C)nn4c(=O)c23)cc1 was read as aSyn UTR act 115.6.
Screening CCOc1cc(N2CCOCC2)c(OCC)cc1NC(=O)c1cc(-c2ccco2)nc2ccccc12 returned aSyn UTR act 113.9.
`CCn1ncc(NC(=S)Nc2ccc3c(c2)OCO3)c1C(N)=O` gave aSyn UTR act -180.4*.
For NS(=O)(=O)c1ccc(N/N=C/c2cn(-c3ccccc3)nc2-c2cccs2)cc1 the results were aSyn UTR act -91.5*.
`O=[N+]([O-])/C(C(Cl)=C(Cl)Cl)=C(\Nc1ccc(F)cc1)n1cncn1` gave aSyn UTR act -102.4*.
O=C(c1ccc(CS(=O)c2ccccc2Cl)o1)N1CCN(c2ccccc2)CC1 (stereo not drawn) was read as aSyn UTR act 110.1.
`COc1ccc2sc3c(=O)[nH]c4ccccc4c3c2c1` gave aSyn UTR act 63.0.
Screening O=C(/C=C/c1ccccc1Cl)Nc1ccc(Cl)cn1 returned aSyn UTR act -118.3*.
`Cc1ccc2cc(/C=C/C(=O)c3ccco3)c(Cl)nc2c1` gave aSyn UTR act -120.8*.
O=C(c1ccccc1)c1cc(-c2ccccc2)on1 was read as aSyn UTR act -107.9*.
O=C(Nc1nccs1)c1cc([N+](=O)[O-])ccc1Cl was read as aSyn UTR act -67.9*.
COC(=O)c1ccc(C(=O)NC(=S)Nc2nc3c(s2)CCCC3)cc1 was read as aSyn UTR act -66.1*.
O=C(/C=C/c1c(F)cccc1Cl)Nc1ccncc1 was read as aSyn UTR act -328.4*.
Screening COc1ccc(/C=C2\SC(=S)N(CCCC(=O)N3CCCCC3CCO)C2=O)cc1 (stereo not drawn) returned aSyn UTR act 67.9.
`O=C1C(C=NCc2cccnc2)=C(O)c2ccccc21` gave aSyn UTR act -186.1*.
CCc1cccc2c(C(=O)COC(=O)c3ccccc3)c[nH]c12 was read as aSyn UTR act -186.1*.
O=C(N/N=C/c1ccc(Sc2nc3ccccc3s2)c([N+](=O)[O-])c1)c1ccccn1 was read as aSyn UTR act -74.6*.
For CC(=O)c1cc2c(cc1NC(=O)c1ccc(C)cc1)OCO2 the results were aSyn UTR act -100.6*.
Screening CCOc1ccc(C(=O)CSc2nnc3ccccn23)cc1 returned aSyn UTR act -153.9*.
For COC(=O)Cc1[nH]n(-c2ccccc2)c(=O)c1C(C)=Nc1ccccc1 the results were aSyn UTR act -70.8*.
`CC1CCN(c2ccc(NC(=O)c3ccc(Br)o3)cc2)CC1` gave aSyn UTR act -143.7*.
Screening O=S(=O)(Nc1ccc(F)cc1Cl)c1ccc(-c2cnc(C3CC3)o2)cc1 returned aSyn UTR act 67.6.
CC(Cc1ccccc1)C(=O)Nc1ccc(Br)cc1 (stereo not drawn) was read as aSyn UTR act -81.2*.
